Experimental findings from ChEMBL document CHEMBL3988442, “University of Dundee, Small-Polar-MMV Screening Library” (2021) are described below.

SMILES strings stand for the structures. For some of these results: Entries with a potency or affinity are not part of this list.

Parameters in all cases: scale not given: direction of the effect not stated beside the values
For assay [1], the target named is Protein translocase subunit SecA (Escherichia coli (strain K12)) (UniProt P10408). The assay can be described thus: Assay to Identify E. coli SecA ATPase Inhibitors. It counts as functional. To be noted: 30 µM.
In assay [2] the target is T1, Ubiquitin-activating enzyme e1, putative (Leishmania donovani (strain BPK282A1)) (UniProt E9BSI1).
T1 sequence (whole entry): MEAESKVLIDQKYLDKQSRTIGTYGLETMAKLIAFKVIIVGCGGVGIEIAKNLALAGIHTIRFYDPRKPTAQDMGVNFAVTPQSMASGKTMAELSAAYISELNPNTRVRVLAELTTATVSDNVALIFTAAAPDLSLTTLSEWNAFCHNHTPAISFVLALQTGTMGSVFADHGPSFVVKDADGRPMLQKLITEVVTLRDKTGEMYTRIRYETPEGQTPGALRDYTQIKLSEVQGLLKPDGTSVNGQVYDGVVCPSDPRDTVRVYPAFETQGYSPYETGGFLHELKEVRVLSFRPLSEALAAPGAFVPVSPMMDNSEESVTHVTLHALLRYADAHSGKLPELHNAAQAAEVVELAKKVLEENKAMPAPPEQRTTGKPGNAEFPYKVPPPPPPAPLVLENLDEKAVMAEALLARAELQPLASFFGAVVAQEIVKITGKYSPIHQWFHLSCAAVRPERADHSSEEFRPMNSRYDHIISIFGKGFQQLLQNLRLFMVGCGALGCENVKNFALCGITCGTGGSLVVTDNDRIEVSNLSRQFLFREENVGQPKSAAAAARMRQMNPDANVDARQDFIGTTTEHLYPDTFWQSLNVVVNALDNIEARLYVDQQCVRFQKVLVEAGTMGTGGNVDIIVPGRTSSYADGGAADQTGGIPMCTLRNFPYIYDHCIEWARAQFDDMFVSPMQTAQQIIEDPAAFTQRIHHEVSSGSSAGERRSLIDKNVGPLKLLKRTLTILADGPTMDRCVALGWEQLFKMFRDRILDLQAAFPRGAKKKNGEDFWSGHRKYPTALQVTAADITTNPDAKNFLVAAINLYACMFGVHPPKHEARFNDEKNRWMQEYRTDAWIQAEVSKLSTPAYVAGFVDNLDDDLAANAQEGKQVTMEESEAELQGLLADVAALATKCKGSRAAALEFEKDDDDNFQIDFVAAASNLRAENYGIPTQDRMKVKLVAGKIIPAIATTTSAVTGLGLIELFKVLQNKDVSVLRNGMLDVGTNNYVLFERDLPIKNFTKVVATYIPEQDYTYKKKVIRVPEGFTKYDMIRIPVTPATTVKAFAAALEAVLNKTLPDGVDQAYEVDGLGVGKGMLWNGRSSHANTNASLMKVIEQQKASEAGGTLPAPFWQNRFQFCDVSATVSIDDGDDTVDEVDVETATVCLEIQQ
The assay can be described thus: Leishmania donovani Ubiquitin Activating Enzyme (LdE1). In kind it is functional. To be noted: 30 µM.

The target of assay [3] is AMP-activated protein kinase, AMPK (Homo sapiens) (UniProt P54646+O43741+P54619+Q9UGJ0+Q9Y478+Q13131+Q9UGI9). The assay can be described thus: AMP-dependent Kinase enzyme assay. An in vitro enzyme assay that detects ADP turnover that is directly proportional to AMPK activity. This uses naive AMPK that is activated during the assay with MK-8722. In kind it is functional. Particulars: 30 µM.

For assay [4], the target named is Sialic acid-binding Ig-like lectin 9 (Homo sapiens) (UniProt Q9Y336). As to the kind of experiment: Hs-Siglec9 ALPHAscreen SOP 20170721. To be noted: 10 µM. (Alpha assays give light when donor and acceptor beads are brought close together.)
The test system of the next assay is Trypanosoma cruzi. The assay can be described thus: Trypanosoma cruzi phosphomannomutase and mannose-1-phosphate guanylyltransferase assay. It counts as functional. Particulars: 10 µM.
Assay [5] concerns the target T2, Arginase-2, mitochondrial (Homo sapiens) (UniProt P78540).
T2 sequence (whole entry): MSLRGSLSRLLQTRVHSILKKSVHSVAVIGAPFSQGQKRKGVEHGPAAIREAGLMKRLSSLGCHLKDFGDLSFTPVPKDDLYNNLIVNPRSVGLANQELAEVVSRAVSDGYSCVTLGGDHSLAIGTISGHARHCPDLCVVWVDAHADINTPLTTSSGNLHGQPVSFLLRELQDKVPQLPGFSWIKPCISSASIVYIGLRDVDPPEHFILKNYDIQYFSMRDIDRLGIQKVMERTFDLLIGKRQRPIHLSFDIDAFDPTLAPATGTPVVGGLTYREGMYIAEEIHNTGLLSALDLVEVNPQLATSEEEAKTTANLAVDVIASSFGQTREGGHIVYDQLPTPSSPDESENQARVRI
As to the kind of experiment: in vitro enzyme assay to detect the production of urea directly proportional to the activity of Arginase II. Note: in the data most compounds retested in dose-response had high values. It counts as functional. To be noted: 33.3 µM.

For assay [6], the target named is T3, Proteasome subunit beta (Trypanosoma cruzi) (UniProt O96673).
T3 sequence (whole entry): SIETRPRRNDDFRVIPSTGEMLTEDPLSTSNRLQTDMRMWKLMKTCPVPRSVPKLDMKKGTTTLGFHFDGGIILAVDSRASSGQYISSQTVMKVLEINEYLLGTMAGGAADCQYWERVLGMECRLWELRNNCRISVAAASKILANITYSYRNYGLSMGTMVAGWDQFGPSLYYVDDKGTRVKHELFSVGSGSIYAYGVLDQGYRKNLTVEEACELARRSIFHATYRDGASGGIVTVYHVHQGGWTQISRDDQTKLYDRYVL
As to the kind of experiment: Trypanosoma cruzi proteasome chymotrypsin-like activity (TcProtChymo) assay. Note: in the data most compounds retested in dose-response had high values. In kind it is functional. To be noted: 9.37 µM.

The species named for a further assay is Homo sapiens. As to the kind of experiment: To identify inhibition of the IFN signalling (Jak-Stat) pathway via expression of an eGFP reporter gene under the control of an IFN-stimulated response element (ISRE) containing MxA promoter. In kind it is functional. To be noted: 30 µM. Background: A reporter such as luciferase makes a cellular process visible.

Assay [7] deals with T4, Tyrosyl-tRNA synthetase, putative (Trypanosoma cruzi (strain CL Brener)) (UniProt Q4DSP6).
T4 sequence (whole entry): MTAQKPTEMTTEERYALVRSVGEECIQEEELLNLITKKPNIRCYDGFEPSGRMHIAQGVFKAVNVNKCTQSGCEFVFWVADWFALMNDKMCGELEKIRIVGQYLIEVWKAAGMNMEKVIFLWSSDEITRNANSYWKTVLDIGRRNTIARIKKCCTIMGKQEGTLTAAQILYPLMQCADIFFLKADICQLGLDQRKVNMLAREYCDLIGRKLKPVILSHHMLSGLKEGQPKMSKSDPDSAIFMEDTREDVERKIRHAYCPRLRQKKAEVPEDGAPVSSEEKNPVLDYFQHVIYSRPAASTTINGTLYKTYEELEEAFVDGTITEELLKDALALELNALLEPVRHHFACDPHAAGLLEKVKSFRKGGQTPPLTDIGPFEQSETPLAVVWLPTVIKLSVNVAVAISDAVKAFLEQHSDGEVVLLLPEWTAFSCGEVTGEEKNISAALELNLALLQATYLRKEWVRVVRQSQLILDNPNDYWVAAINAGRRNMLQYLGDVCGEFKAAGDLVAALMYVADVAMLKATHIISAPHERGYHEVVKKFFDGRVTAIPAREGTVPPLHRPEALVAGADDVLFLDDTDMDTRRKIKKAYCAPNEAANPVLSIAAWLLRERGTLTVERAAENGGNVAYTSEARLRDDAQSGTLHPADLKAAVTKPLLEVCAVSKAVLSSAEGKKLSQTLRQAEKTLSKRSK
As to the kind of experiment: Trypanosoma cruzi tyrosyl tRNA synthetase (TcYRS) _High Tyrosine SOP. Note: in the data most compounds retested in dose-response had high values. In kind it is functional. To be noted: 30 µM.

Assay [8] addresses T4, Tyrosyl-tRNA synthetase, putative (Trypanosoma cruzi (strain CL Brener)). As to the kind of experiment: Trypanosoma cruzi tyrosyl tRNA synthetase (TcYRS) SOP. In kind it is functional. Particulars: 30 µM.
Assay [9] has as its target Chromo domain-containing protein 1 (Saccharomyces cerevisiae (strain ATCC 204508 / S288c) (Baker's yeast)) (UniProt P32657). As to the kind of experiment: ScCHD-1 Enzyme Inhibition Assay. Note: in the data most compounds retested in dose-response had high values. In kind it is functional. Particulars: 30 µM.

Chain of Sialic acid-binding Ig-like lectin 9 (Homo sapiens) (Q9Y336 whole entry): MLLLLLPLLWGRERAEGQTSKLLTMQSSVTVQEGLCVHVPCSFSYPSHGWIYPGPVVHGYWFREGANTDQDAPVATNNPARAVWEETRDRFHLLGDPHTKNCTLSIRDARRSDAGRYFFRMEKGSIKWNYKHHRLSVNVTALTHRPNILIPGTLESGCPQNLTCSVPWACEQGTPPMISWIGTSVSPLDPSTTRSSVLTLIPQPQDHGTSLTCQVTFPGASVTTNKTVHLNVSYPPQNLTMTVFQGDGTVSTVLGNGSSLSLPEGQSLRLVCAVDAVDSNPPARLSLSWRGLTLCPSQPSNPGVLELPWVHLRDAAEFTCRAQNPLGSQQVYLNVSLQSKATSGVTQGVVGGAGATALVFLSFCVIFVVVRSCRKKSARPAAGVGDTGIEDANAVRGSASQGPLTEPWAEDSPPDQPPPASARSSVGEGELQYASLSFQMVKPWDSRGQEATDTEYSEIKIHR
Chain of Chromo domain-containing protein 1 (Saccharomyces cerevisiae (strain ATCC 204508 / S288c) (Baker's yeast)) (P32657 whole entry, the tested form may be a part): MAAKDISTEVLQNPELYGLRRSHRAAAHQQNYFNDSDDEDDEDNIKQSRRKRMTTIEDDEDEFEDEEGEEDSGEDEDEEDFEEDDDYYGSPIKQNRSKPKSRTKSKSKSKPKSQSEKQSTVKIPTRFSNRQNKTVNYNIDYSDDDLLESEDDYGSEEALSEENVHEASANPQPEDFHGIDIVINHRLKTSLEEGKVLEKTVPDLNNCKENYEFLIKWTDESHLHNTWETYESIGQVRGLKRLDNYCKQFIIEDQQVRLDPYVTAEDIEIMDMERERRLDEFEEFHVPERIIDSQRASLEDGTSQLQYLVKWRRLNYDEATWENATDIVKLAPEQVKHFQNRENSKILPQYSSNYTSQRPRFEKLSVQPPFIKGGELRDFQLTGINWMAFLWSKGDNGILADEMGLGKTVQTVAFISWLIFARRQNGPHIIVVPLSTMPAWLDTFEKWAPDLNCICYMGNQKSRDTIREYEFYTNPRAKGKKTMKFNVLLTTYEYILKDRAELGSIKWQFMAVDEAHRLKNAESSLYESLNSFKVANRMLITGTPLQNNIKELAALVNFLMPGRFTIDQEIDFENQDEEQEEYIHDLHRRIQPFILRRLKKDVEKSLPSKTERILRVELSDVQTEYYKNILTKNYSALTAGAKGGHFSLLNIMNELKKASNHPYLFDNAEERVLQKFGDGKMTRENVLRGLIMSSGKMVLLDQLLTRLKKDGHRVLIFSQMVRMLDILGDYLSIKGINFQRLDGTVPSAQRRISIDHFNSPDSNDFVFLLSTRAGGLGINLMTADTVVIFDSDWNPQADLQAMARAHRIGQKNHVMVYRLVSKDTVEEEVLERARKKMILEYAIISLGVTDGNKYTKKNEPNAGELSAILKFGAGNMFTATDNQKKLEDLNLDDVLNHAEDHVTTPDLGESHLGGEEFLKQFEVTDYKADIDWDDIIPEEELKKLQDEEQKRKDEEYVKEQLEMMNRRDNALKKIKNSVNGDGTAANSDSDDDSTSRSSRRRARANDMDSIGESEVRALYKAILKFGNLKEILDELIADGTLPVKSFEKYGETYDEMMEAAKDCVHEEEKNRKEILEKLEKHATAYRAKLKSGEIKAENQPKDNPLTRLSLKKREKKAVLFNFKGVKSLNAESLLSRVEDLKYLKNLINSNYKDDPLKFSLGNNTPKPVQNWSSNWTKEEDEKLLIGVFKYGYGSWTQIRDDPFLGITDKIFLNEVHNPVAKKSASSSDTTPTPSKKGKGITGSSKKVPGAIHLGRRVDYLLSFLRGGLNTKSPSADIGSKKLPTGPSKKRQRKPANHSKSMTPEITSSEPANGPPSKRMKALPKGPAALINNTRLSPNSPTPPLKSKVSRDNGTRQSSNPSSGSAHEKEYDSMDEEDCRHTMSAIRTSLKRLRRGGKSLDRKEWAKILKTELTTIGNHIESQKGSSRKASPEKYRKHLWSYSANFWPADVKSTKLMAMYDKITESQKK
Chain of Protein translocase subunit SecA (Escherichia coli (strain K12)) (P10408 whole entry): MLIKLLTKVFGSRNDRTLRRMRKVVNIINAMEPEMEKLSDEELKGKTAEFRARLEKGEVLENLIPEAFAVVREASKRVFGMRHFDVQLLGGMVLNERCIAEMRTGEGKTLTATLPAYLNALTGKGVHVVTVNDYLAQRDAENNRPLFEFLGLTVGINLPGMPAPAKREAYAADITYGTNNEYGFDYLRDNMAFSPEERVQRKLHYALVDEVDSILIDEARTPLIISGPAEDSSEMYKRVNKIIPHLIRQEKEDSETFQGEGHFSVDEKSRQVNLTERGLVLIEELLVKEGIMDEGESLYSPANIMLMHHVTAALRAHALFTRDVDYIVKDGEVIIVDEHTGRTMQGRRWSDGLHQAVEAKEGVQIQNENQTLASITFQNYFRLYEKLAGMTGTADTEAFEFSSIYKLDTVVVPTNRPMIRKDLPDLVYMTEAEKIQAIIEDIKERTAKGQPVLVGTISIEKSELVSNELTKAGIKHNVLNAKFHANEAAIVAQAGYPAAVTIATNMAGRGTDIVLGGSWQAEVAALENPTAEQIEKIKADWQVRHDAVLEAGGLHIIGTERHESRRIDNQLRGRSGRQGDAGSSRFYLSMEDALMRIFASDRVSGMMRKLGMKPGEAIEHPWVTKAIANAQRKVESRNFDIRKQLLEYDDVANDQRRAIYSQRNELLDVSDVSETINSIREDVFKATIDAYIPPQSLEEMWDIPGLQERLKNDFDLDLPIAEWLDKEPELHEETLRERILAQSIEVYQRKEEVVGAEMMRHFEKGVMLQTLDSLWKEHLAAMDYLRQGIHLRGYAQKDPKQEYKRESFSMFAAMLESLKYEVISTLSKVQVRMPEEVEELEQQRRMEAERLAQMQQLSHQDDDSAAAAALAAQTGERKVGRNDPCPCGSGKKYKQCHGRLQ

As to `CC(=O)Nc1nc(C(=O)N2CCCC(n3ccnc3)C2)cs1` (stereo unspecified), the Percent Effect in assay [1] was -2.04%; in assay [2], -7.89%; in [3] it was -5.64%; in [4] it was -2.76%; with Trypanosoma cruzi it was -6.44%; in assay [5], 3.6%. For the same compound, the Percent Effect was -6.34% in assay [6]; -6.45% in the assay listed under Homo sapiens; 2.46% in [7]; 1.24% in assay [8]; 5.04% in assay [9].
Take `Cc1ccccc1C1(CNC(=O)NCCc2nnc3n2CCC3)CC1`: the Percent Effect in assay [1] was -1.76%; in assay [2] it was -5.26%; in [3], -101%; in assay [4] it was 5.17%; with Trypanosoma cruzi, -3.41%; in assay [5], -2.37%. Also, the Percent Effect in [6] is 7.19%; in the assay listed under Homo sapiens, -19.3%; in assay [7], 0%; in assay [8] it was -2.6%; in assay [9] it was -0.461%.
With `Cc1ccc(CN2Cc3nnn(C)c3C(COCCN(C)C)C2)s1` (stereo unspecified), the Percent Effect is -6.87% in assay [1]; 2.7% in assay [2]; -1.39% in [3]; -1.89% in assay [4]; -5.57% with Trypanosoma cruzi; -3.72% in assay [5]. In addition, the Percent Effect was 4.89% in assay [6]; 15% in the assay filed under Homo sapiens; 2.15% in [7]; 8.64% in assay [8]; -3.26% in assay [9].
For `O=C(N1CCCO1)[C@@]12CCO[C@@H]1CCN(C1CCCCC1)C2`, the Percent Effect in assay [1] is -5.99%; in assay [2], 16%; in [3], -8.58%; in assay [4], 1.15%; in the assay with Trypanosoma cruzi, 0%; in assay [5] it was -50.7%. Moreover, the Percent Effect is 4.96% in assay [6]; -2.54% in the assay filed under Homo sapiens; -105% in assay [7]; 15% in [8]; -10.2% in assay [9].
For `CN(C)Cc1ccnc(C2CCCN2Cc2ccncc2)n1` (stereo unspecified), the Percent Effect was -4.54% in assay [1]; 9.46% in [2]; -5.08% in assay [3]; 2.14% in [4]; 6.72% in the assay with Trypanosoma cruzi; -4.41% in [5]. Also, the Percent Effect in assay [6] is 4.21%; in the assay filed under Homo sapiens it was 7.82%; in assay [7], 3.23%; in assay [8], 11.7%; in assay [9], -20.6%.
Take `CSCCCN1CCCC1c1noc(C)n1` (stereo unspecified): the Percent Effect in [1] was -0.0492%; in assay [2], 13.2%; in [3], -11.1%; in assay [4], -5.04%; in the assay with Trypanosoma cruzi, 6.39%; in assay [5], 8.43%. For the same compound, the Percent Effect in assay [6] was 23.7%; in the assay filed under Homo sapiens, 19.4%; in assay [7], 14.2%; in assay [8], 21.9%; in assay [9], -9.94%.
Take `Cc1ccc(C(=O)O)cc1S(=O)(=O)Nc1nn(-c2ccccc2)cc1C`: the Percent Effect is -5.95% in assay [1]; 2.74% in [2]; 9.77% in assay [3]; 0.854% in assay [4]; -5.09% in the assay on Trypanosoma cruzi; 0.455% in assay [5]. In addition, the Percent Effect in assay [6] is 17.6%; in the assay listed under Homo sapiens, 17.3%; in assay [7], -10.8%; in assay [8], -17.5%; in assay [9] it was -5.76%.
`c1coc(CN2Cc3nccn3CC(Cn3cncn3)C2)c1` (stereo unspecified): the Percent Effect in assay [1] was -4.49%; in [2] it was -2.74%; in assay [3], -1.24%; in assay [4], 1.11%; with Trypanosoma cruzi, -2.38%; in [5], -4.39%. The Percent Effect in assay [6] was 6.25%; in the assay filed under Homo sapiens it was -3.99%; in [7], 1.04%; in assay [8], 1.24%; in assay [9], -1.23%.
`c1ccc(-n2ncc(CNCC3CCCN3c3cccnn3)n2)cc1` (stereo unspecified): the Percent Effect in [1] was -3.03%; in assay [2], -28.9%; in [3], -19.7%; in assay [4], 8.84%; in the assay on Trypanosoma cruzi it was 11.7%; in assay [5], -5.4%. The Percent Effect was -3.64% in assay [6]; 6.81% in the assay filed under Homo sapiens; 12.3% in assay [7]; 18.5% in assay [8]; 0.0713% in assay [9].
Regarding `COC(=O)c1ccc2ccn(CC3CCNC3)c(=O)c2c1` (stereo unspecified), the Percent Effect is -1.56% in assay [1]; 24.7% in assay [2]; -24.1% in assay [3]; 16.4% in assay [4]; 4.31% in the assay on Trypanosoma cruzi; 2.27% in assay [5]. Besides, the Percent Effect in [6] is 21.8%; in the assay filed under Homo sapiens it was 6.65%; in assay [7] it was 6.45%; in assay [8], 20%; in assay [9], -5.95%.
Take `Fc1ccc(CN2CCCC(c3nnc(-c4cnccn4)o3)C2)cc1F` (stereo unspecified): the Percent Effect was -9.81% in assay [1]; 14.9% in assay [2]; -1.12% in assay [3]; 9.24% in assay [4]; -0.198% with Trypanosoma cruzi; -3.02% in assay [5]. In addition, the Percent Effect in assay [6] was 12%; in the assay listed under Homo sapiens, 1.34%; in assay [7], 6.45%; in [8], 14.3%; in assay [9] it was -26.6%.
